Source: PubChem BioAssay (NCI)
“And” between values parts separate entries of the source, which are not always exact repeats. Equal entries are not always repeated. About 83,000 compounds went through this panel and 20% of them were active in at least one assay; those are over-represented in the sample as a whole.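 48-hour exposure, single concentration, 96-well plates; percent growth endpoint where 0 means no net growth. Active: below 10.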 The source made the active and inactive calls.

Test system: MCF7 breast
Test: NCI-60 one-dose screen, 48 h (100 = growth as untreated, 0 = no growth, -100 = all killed)
Conditions: 10 µM unless noted

SMILES | growth
CCCCOC(=O)C1CC[C@H]2[C@@H]3CCc4cc(OC(=O)c5cccc6c(=O)c7ccccc7[nH]c56)ccc4[C@H]3CC[C@]12C (some centres not stated) | -86.3% [50 µM] (active) and -100% [50 µM] (active)
CC#CC#C/C=C1\C=CC2(OC=CC2OC(C)=O)O1 (configuration not stated) | -91.4% [100 µM] (active) and -48.8% [100 µM] (active)
CC(=O)OCC1=C(C)C[C@H]([C@@H](COC(C)=O)C2CCC3C4C[C@H]5O[C@]56CC=CC(=O)[C@]6(C)C4CC[C@@]32C)OC1=O (some centres not stated) | -69.8% [50 µM] (active) and -84.4% [50 µM] (active)
Cc1c2c(c(O)c3c(O)cccc13)C(=O)C1(O)C(O)=C(C(=O)NCNc3ccc(C(N)=O)cn3)C(=O)C(N(C)C)C1C2 (configuration not stated) | -81.9% [100 µM] (active) and -89.4% [100 µM] (active)
CCC/C(Cl)=N\OC(=O)Nc1ccc(F)cc1 | -78.4% [100 µM] (active) and -69.5% [100 µM] (active)
CCOc1cc2c(cc1O)/C(=N\N)C[C@@H]1[C@@H]2CC[C@]2(C)[C@@H](O)CC[C@@H]12 | 20.2% [100 µM] (inactive) and -66.9% [100 µM] (active)
NNC1=N/C(=C\c2ccco2)C(Cl)=N1 | 16.5% [100 µM] (inactive) and -15.6% [100 µM] (active)
CC(=O)c1cc2c(s1)C(=O)c1ccsc1C2=O | -62.9% [100 µM] (active) and -100% [100 µM] (active)
CCCC(=O)Oc1c2ccsc2c(OC(=O)CCC)c2ccsc12 | -72.6% [100 µM] (active) and -100% [100 µM] (active)
C=C1C(=O)OC2/C=C(\CO)C(OC(C)=O)CC(O)/C(C)=C/C(OC(=O)C(C)CC)C12 (configuration not stated) | -87% [100 µM] (active) and -86.7% [100 µM] (active)
CC12NC(=C(C#N)C#N)C(C#N)=C3NC(N)=C(C#N)C(=C31)Oc1ccccc12 (configuration not stated) | 17.3% [100 µM] (inactive) and -45.9% [100 µM] (active)
N#Cc1sc2nc(/C=C3/C=CC=CC3=O)c(O)n2c1N | 30.3% [100 µM] (inactive) and 3.44% [100 µM] (active)
CC1(C)CC2(C)OC(=N)C1(C#N)C2(C#N)C#N (configuration not stated) | -56.8% [100 µM] (active) and -71.8% [100 µM] (active)
COc1cc(CC2c3cc(OC)c(OC)cc3CCN2C)c(Oc2cc3c(cc2OC)-c2c(O)c(OC)cc4c2C(C3)N(C)CC4)cc1OC (configuration not stated) | 20.4% [100 µM] (inactive) and -77.4% [100 µM] (active)
CC(=O)OC(=C(C#N)C#N)c1nccnc1C(C)=O | 106% [20 µM] (inactive) and 75.4% [20 µM] (inactive)
NC1=NN(c2ccccc2)C2(c3ccncc3C(=O)O)C1C(N)=NN2c1ccccc1 (configuration not stated) | 69.3% [100 µM] (inactive) and 90.4% [100 µM] (inactive)
COc1cc2c(cc1-c1coc3cc(OCC=C(C)C)ccc3c1=O)OCO2 | -12% [100 µM] (active) and -54.2% [100 µM] (active)
COC(=O)c1ccc(CCc2cc(O)c(Br)cc2O)cc1 | -61.7% [100 µM] (active) and -71.7% [100 µM] (active)
CC(=O)Oc1ccc2ccc(=O)oc2c1OC(C)=O | -69.1% [100 µM] (active) and -65% [100 µM] (active)

SMILES | growth
CC(C)(C)N/N=C(\C(=O)Nc1ccc([N+](=O)[O-])cc1[N+](=O)[O-])c1nc2ccc([N+](=O)[O-])cc2[nH]c1=O | 56.5% [100 µM] (inactive) and 7.04% [100 µM] (active)
COc1cc([N+](=O)[O-])c(OC)c2c(Nc3ccc(S(=O)(=O)O)c4cc(S(=O)(=O)O)cc(S(=O)(=O)O)c34)cc(C)nc12 | -88.5% [100 µM] (active) and -100% [100 µM] (active)
O=C1N(c2ccccc2)N=C2c3ccncc3C3=NN(c4ccccc4)C(=O)C123 (configuration not stated) | 28.9% [100 µM] (inactive) and -33.6% [100 µM] (active)
CCOC(=O)CCC(NC(=O)c1ccc(OCc2nc3cc(C(F)(F)F)ccc3nc2-c2ccccc2)cc1)C(=O)OCC (configuration not stated) | 32% [100 µM] (inactive) and -53% [100 µM] (active)
CC(C)=CCC/C(C)=C/CC/C(C)=C/CSc1ccc(Cl)cc1C(=O)O | -52.6% [100 µM] (active) and 17.2% [100 µM] (inactive)
N#Cc1c(=N)cc2c3ccccc3oc3c(C#N)c(N)[nH]c1c32 | 74.3% [100 µM] (inactive) and 24.3% [100 µM] (inactive)
Cc1ccnc2[nH]c(-c3ccc(F)cc3)cc(=O)c12 | 22.1% [100 µM] (inactive) and 5.04% [100 µM] (active)
Nc1cc2c3c(cccc3c1)C(=O)N(c1ccc(OCCN3CCCC3)cc1)C2=O | -78.2% [100 µM] (active) and -100% [100 µM] (active)
CC(C)=CCC/C(C)=C/CC/C(C)=C/CC/C(C)=C/C=C/C=C(\C)CC/C=C(\C)CC/C=C(\C)CCC=C(C)C | 74.5% [100 µM] (inactive) and 28.2% [100 µM] (inactive)
CCC1CC(C)C(O)/C=C/C=C/CC(C)OC(=O)CC(O)C(OC)C1OC1OC(C)CC(O)(C(C)=O)C1O (configuration not stated) | 32% [100 µM] (inactive) and 5.08% [100 µM] (active)
N#CC12COC3(CCCCC3C1(C#N)C#N)OC2=N (configuration not stated) | -25.8% [100 µM] (active)
Nc1cc2c3c(cccc3c1)C(=O)N(c1ccc(OCCN3CCCCC3)cc1)C2=O | -95.1% [100 µM] (active) and -100% [100 µM] (active)
CC12CCC3c4cc(Br)c(O)c(Br)c4CCC3C1CCC2O (configuration not stated) | 5.35% [100 µM] (active) and -48.4% [100 µM] (active)
CN(C)CCNc1ccc(NCC[N+](C)(C)Cc2ccc([N+](=O)[O-])cc2)c2c1C(=O)c1ccccc1C2=O | 6.38% [25 µM] (active) and -100% [25 µM] (active)
O=c1cc(-c2ccc(O)cc2)oc2cc(O[C@@H]3O[C@H](CO)[C@@H](O)[C@H](O)[C@H]3O)cc(O)c12 | 38.3% [100 µM] (inactive) and 0.613% [100 µM] (active)
C/C(Cl)=N/OC(=O)Nc1ccc(S(N)(=O)=O)c(C)c1 | -72.4% [100 µM] (active) and -89.8% [100 µM] (active)
COC(=O)C(=O)C(C(=O)C(=O)Nc1ccccc1C(=O)OC)c1nc2ccc(C(=O)c3ccccc3)cc2[nH]c1=O (configuration not stated) | 58.7% [100 µM] (inactive) and 7.77% [100 µM] (active)
O=C(CCc1ccccc1)On1c(-c2ccccc2)nc2ccccc2c1=S | -34.4% [100 µM] (active) and -60.1% [100 µM] (active)
